# Assay results as given in PubChem BioAssay (Tox21).
# Results filed as inconclusive are left out. Active and inactive are the calls of the source. Calls follow the shape of the dose curve; as a rule, active = well fitted cell-killing curve with a large enough effect in the repeat runs; inconclusive = weak or mixed curves, or effect the other way; inactive = flat fitted curve, though single readings scatter.
# Assay: qHTS assay to identify small molecule agonists of the TGF-beta/Smad signaling pathway - cell viability counter screen (AID 1346829); also: top concentration of the series differs between compounds; nearly all actives have a fitted effect of over 45% in size
# Conditions: SBE-bla HEK293T viability, CellTiter-Glo luminescence, 5 h; series mostly up to 76.8 µM; activity change, negative = cytotoxicity: at the top concentration
# Description: National Center for Advancing Translational Sciences [NCATS]
# NIH Chemical Genomics Center [NCGC]
# U.S. Environmental Protection Agency [EPA]
# National Institutes of Environmental Health Sciences [NIEHS]
# National Toxicology Program [NTP]
# U.S. Food and Drug Administration [FDA]
# Transforming growth factor beta (TGF-beta) superfamily consists of a large number of structurally related dimeric proteins that act as hormones or local mediators in regulating a wide range of biological functions. This superfamily includes TGF-betas themselves, the bone morphogenetic proteins (BMPs) and the activins. These ligands induce oligomerization of serine/threonine receptor kinases and phosphorylate the cytoplasmic signaling molecules of Smad protein family. CellSensor SBE-bla HEK 293T cell line (Life Technologies, Carlsbad, CA), responsive to TGF-beta was used to screen Tox21 10K compound library for identification of agonists/antagonists of the Smad signaling pathway. This cell line contains a beta-lactamase reporter gene under control of the Smad binding element (SBE) stably integrated into HEK 293T cells. Also cytotoxicity of the compounds was tested in parallel by measuring the cell viability using CellTiter-Glo assay system in the same wells.
# Tox21 Assay Protocol Summary:
# SBE-bla HEK 293T cells were dispensed at 4,000/well in 6 uL of assay medium into black wall/clear-bottom 1536-well plates using a Multidrop Combi (ThermoFisher Scientific, Waltham, MA) dispenser. After the assay plates were incubated at 37 C and 5% CO2 for an overnight, 23 nL of compounds dissolved in DMSO, positive controls or DMSO only was transferred to the assay plate by a Pintool station (Kalypsys, San Diego, CA). The assay plates were incubated at 37 C and 5% CO2 for 5 hr. One uL of LiveBLAzer B/G FRET substrate (Life Technologies) was added using a Flying Reagent Dispenser (FRD, Aurora Discovery, San Diego, CA) and the plates were incubated at room temperature for 2 hr. Fluorescence intensity (405 nm excitation, 460 nm and 530 nm emissions) was measured using an Envision plate reader (PerkinElmer, Shelton, CT). For cytotoxicity read, 4 uL of CellTiter-Glo reagent (Promega Corporation, Madison, WI) was added to each well of the assay plates using FRD. After 30min incubation at room temperature, the luminescence intensity was measured using ViewLux plate reader (PerkinElmer).
# % is scaled to controls: 0 for no effect and ±100 for the full control effect.
row,SMILES,"activity change, negative = cytotoxicity"
1,C[CH2][Ge]([Cl])([CH2]C)[CH2]C,-3.29% (inactive)
2,CCOC(=O)CCCCCCCCC(=O)OCC,-4.95% (inactive)
3,FC(F)(F)/C(=N\OCC1OCCO1)c1ccc(Cl)cc1,-16.2% (inactive)
4,COc1cc([N+](=O)[O-])ccc1N,4.87% (inactive)
5,Cc1ccccc1C(=O)N1CC/C(=N\OS(=O)(=O)O)c2ccc(Cl)cc21,-19.2% [at 35.3 µM] (inactive)
6,CC(C)CCO,2.08% (inactive)
7,O=S(=O)(O)c1cc(O)ccc1O,15.2% (inactive)
8,O=CO,8.49% [at 6.97 µM] (inactive)
9,Cc1nc2ccccc2c(=O)o1,8.83% (inactive)
10,O=C(/C=C/c1ccccc1)NCCO,-4.98% [at 35.3 µM] (inactive)
11,CN[C@@H]1[C@H](O)[C@H](NC)[C@H]2O[C@@]3(O)C(=O)C[C@@H](C)O[C@H]3O[C@@H]2[C@H]1O,26.8% [at 35.3 µM] (inactive)
12,CC(=O)Nc1ccc(C)cc1,4.56% (inactive)
13,CCN(CCO)c1cccc(C)c1,1.97% (inactive)
14,Cc1cc(C)cc([N+](=O)[O-])c1,-1.39% (inactive)
15,CCS(=O)(=O)CCn1c([N+](=O)[O-])cnc1C,8.45% [at 35.3 µM] (inactive)
16,NC(=O)C1(N2CCCCC2)CCN(CCCC(=O)c2ccc(F)cc2)CC1,-0.47% [at 35.3 µM] (inactive)
17,CC(=O)N(CC(O)CO)c1c(I)c(C(=O)NCC(O)CO)c(I)c(C(=O)NCC(O)CO)c1I (stereo not given),8.38% [at 35.3 µM] (inactive)
18,C[C@@H]1C[C@H]2[C@@H]3C[C@H](F)C4=CC(=O)C=C[C@]4(C)[C@@]3(F)[C@@H](O)C[C@]2(C)[C@@]1(O)C(=O)CO,1.9% [at 35.3 µM] (inactive)
19,CCC(O)C(C)(C)C (stereo not given),-0.695% (inactive)
20,O=C1c2ccccc2-c2ccccc21,-19.5% (inactive)

row,SMILES,"activity change, negative = cytotoxicity"
1,N#CCCOCCOCCC#N,20% (inactive)
2,C=CCOc1c(Br)cc(C(C)(C)c2cc(Br)c(OCC=C)c(Br)c2)cc1Br,-14.9% [at 35.3 µM] (inactive)
3,CCN(CC)C(=O)C1CN2CCc3cc(OC)c(OC)cc3C2CC1OC(C)=O (stereo not given),13.3% [at 35.3 µM] (inactive)
4,CCCCC(C)C(=O)O (stereo not given),6.57% (inactive)
5,CCCCOC(=O)[C@@H](C)Oc1ccc(Oc2ccc(C(F)(F)F)cn2)cc1,8.51% (inactive)
6,O=C1OC(=O)c2ccccc21,3.48% (inactive)
7,NS(=O)(=O)c1cc2c(cc1Cl)NC(C(Cl)Cl)NS2(=O)=O (stereo not given),6.48% [at 35.3 µM] (inactive)
8,Cc1cc(O)c2c(c1)C(=O)c1cccc(O)c1C2=O,2.49% [at 35.3 µM] (inactive)
9,CCCOC(=O)CCCCC(=O)OCCC,-4.06% (inactive)
10,Nc1cc(S(=O)(=O)O)ccc1S(=O)(=O)O,0.525% (inactive)
11,O=C(Oc1ccccc1C(=O)O)c1ccccc1O,-1.54% [at 35.3 µM] (inactive)
12,Cc1ncc([N+](=O)[O-])n1CC(O)CCl (stereo not given),11.5% [at 35.3 µM] (inactive)
13,Cc1cccc(NC(=S)N(C)C)c1,14.8% (inactive)
14,CC(=O)OCCCc1ccccc1,1.66% (inactive)
15,CO/N=C(/C(=O)N[C@@H]1C(=O)N2C(C(=O)O)=C(Cn3nnc(C)n3)CS[C@H]12)c1csc(N)n1,2.04% [at 35.3 µM] (inactive)
16,CC(=O)OC(C(=O)c1ccccc1)c1ccccc1 (stereo not given),-16.8% (inactive)
17,C1=CCC(c2ccccc2)CC1 (stereo not given),-0.648% (inactive)
18,C=C(C)[C@@H]1CC[C@@H](C)C[C@@H]1O,-14.2% (inactive)
19,NC(Cc1c[nH]c2ccccc12)C(=O)O (stereo not given),-1.27% [at 35.3 µM] (inactive)
20,CCNC(=O)NCCCOc1cccc(CN2CCCCC2)c1,3.74% [at 35.3 µM] (inactive)
